This is an account of results in PubChem BioAssay (EPA / NIEHS).

Inconclusive results are not listed. Some structures have more than one record in an assay (separate samples or runs), and their calls can disagree. Activity calls are given as the source filed them. The calls were made as follows: active = hit-call score of the fitted dose curve at least 0.9, where 1 is the maximum; inconclusive = response in the unintended direction; inactive = score below 0.9.

The assay is described as follows: ACEA_ER_AUC_viability: ACEA Biosciences xCELLigence Real-Time Cell Analysis on Estrogen Receptor Agonism for Viability (AID 2283782).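 Also: continuous compound exposure with impedance area under curve over 80 h; hit means loss of impedance signal meaning reduced cell growth or viability.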 Here is the method:
ACEA_ER is a cell-based, single-readout assay that uses T47D, a human breast cell line, with measurements taken at 80 hours after chemical dosing in a 96-well plate, although TO2 (mc0.srcf) used a 384-well plate. Differences in plate size can be ignored given data normalization.ACEA_ER_AUC_viability is one of two assay component(s) measured or calculated from the ACEA_ER assay. It is designed to make measurements of real-time cell-growth kinetics, a form of growth reporter, as detected with electrical impedance signals by Real-Time Cell Electrode Sensor (RT-CES) technology.Data from the assay component ACEA_ER_AUC_viability was analyzed in the positive analysis fitting direction relative to DMSO as the negative control and baseline of activity. Using a type of growth reporter, loss-of-signal activity can be used to understand changes in the viability. Furthermore, this assay endpoint can be referred to as a secondary readout, because this assay has produced multiple assay endpoints where this one serves a viability function. To generalize the intended target to other relatable targets, this assay endpoint is annotated to the cell cycle intended target family, where the subfamily is cytotoxicity.
The xCELLigence system Multi-E-Plate stations were used to measure the time-dependent response to chemicals. Each compound was tested in an eight-point, 1:4 serial dilution series starting at a maximum final concentration of 100 uM. A maximum starting concentration of 0.5% DMSO was present in the 100 uM chemical samples and was diluted along with the test article dilution series. The screen was performed in biological duplicate using two separate, 96-well, E-Plates 96 for each dilution series (n = 2). Positive controls (MG132 and E2) and a negative control (assay media) were tested in quadruplicate on each testing plate. Then, 0.5% and 0.125% DMSO were tested in duplicates in each plate to serve as solvent controls for the 2 highest concentrations of testing compounds: 100 uM and 25 uM. Reference compounds were tested with 8 concentrations with 1:5 serial dilutions. All screening was carried out by ACEA Biosciences, Inc. (San Diego, CA). T-47D cells purchased from ATCC were maintained in RPMI1640 media supplemented with 10% characterized fetal bovine serum (FBS). Before screening, T-47D cells were preconditioned in assay medium: phenol red-free RPMI1640 supplemented with 10% charcoal-stripped FBS. Cells were then detached and seeded in E-Plates 96 in assay medium. After overnight monitoring of growth once every hour, compounds were added to […] cells and remained in the medium until the end of the experiment. Cellular responses were then recorded once every 5 min for the first 5 h, and once every hour for an additional 100 h.
As to `O=C(Cc1ccccc1)OCCc1ccccc1`, the AC50 is 82.5 µM (active).

For the molecule `Cc1cccc(OP(=O)(Oc2cccc(C)c2)Oc2cccc(C)c2)c1`, the concentration at half-maximal activity (AC50) was 17.3 µM (active).

In the case of `O=C=Nc1ccc(Cl)cc1`, the half-maximal activity concentration (AC50) was 29.9 µM (active).

Take `CCN(CC)C(=O)C(Cl)=C(C)OP(=O)(OC)OC`: the concentration at half-maximal activity (AC50) was 25.8 µM (active).

As for `CC(C)(C#N)N=NC(C)(C)C#N`, the molecule was called inactive.

Consider `CCC[CH2][Sn]([Cl])([Cl])[CH2]CCC`, for which the AC50 was 1.09 µM (active).

Regarding `CC(C)N(C(=O)CCl)c1ccccc1`, the AC50 is 18.5 µM (active).

Consider `BrCCCCBr`, for which the call was inactive.

On to `O=C(NC(=O)c1c(F)cccc1F)Nc1cc(Cl)c(OC(F)(F)C(F)C(F)(F)F)cc1Cl` (stereo not given), for which the AC50 is 50 µM (active).

On to `O=C(NC(=O)c1c(F)cccc1F)Nc1ccc(Cl)cc1`, for which the outcome was inactive.

Turning to `CCOC(=O)Cc1ccccc1`, the AC50 was 50 µM (active).

For `Nc1cccnc1`, the molecule was called inactive.

`O=S(=O)(C(Cl)(Cl)Cl)C(Cl)(Cl)Cl`: the concentration at half-maximal activity (AC50) was 5.21 µM (active).

As to `COc1ccc(N)cc1`, the AC50 is 52 µM (active) and the call was inactive.

`O=c1[nH]c(=O)n(Cl)c(=O)n1Cl`: the result was inactive.

Turning to `CCCCOC(=O)COC(=O)c1ccccc1C(=O)OCCCC`, the molecule was classed as inactive.

Turning to `O=C(CCl)Nc1ccccc1`, the AC50 was 10.8 µM (active).

`Oc1c(Br)cc(Br)cc1Br`: the call was inactive.

For `Cc1cc(Cl)ccc1O`, the result was inactive.

For `O=[N+]([O-])c1cc([As](=O)(O)O)ccc1O`, the result was inactive.

In the case of `N#CCC#N`, the molecule was called inactive.

As for `C=CC(=O)NC(C)(C)CC(C)=O`, the molecule was classed as inactive.

Turning to `CC(C)(C)c1ccccc1O`, the AC50 is 81.5 µM (active).

Turning to `O=C1C=CC(=O)c2ccccc21`, the concentration at half-maximal activity (AC50) was 22.5 µM (active).

With `N#CCCC(Br)(C#N)CBr` (stereo not given), the AC50 was 10.9 µM (active).

With `O=C(O)COc1ccc(Cl)cc1`, the molecule was called inactive.

Take `c1ccc(-c2cccc(-c3ccccc3)c2)cc1`: the half-maximal activity concentration (AC50) was 24.4 µM (active).

Consider `Nc1ccc(N)cc1`, for which the half-maximal activity concentration (AC50) was 49.8 µM (active).

Regarding `CCCSP(=S)(OCC)Oc1ccc(SC)cc1` (stereo not given), the result was inactive.

Regarding `N#Cc1ccc(Cl)cc1`, the AC50 is 50 µM (active).

In the case of `CC(C=O)Cc1ccc2c(c1)OCO2` (stereo not given), the outcome was inactive.

`O=C(N[C@H]1CN2CCC1CC2)c1ccc2c(c1)OCCO2`: the call was inactive.

For `Cc1c([N+](=O)[O-])c(C)c([N+](=O)[O-])c(C(C)(C)C)c1[N+](=O)[O-]`, the call was inactive.

As to `O=[N+]([O-])c1cccc2ccccc12`, the call was inactive.

`CCCCCCCCCCCCOS(=O)(=O)O`: the AC50 was 71.3 µM (active).

Regarding `O=S(=O)(c1ccc(Cl)cc1)c1cc(Cl)c(Cl)cc1Cl`, the half-maximal activity concentration (AC50) was 69.2 µM (active).

On to `C=C(C)C(=O)OCCCCOC(=O)C(=C)C`, for which the half-maximal activity concentration (AC50) is 30.7 µM (active).

For the molecule `CCN(CCO)CCO`, the call was inactive.

Take `O=C(CBr)c1ccc(O)cc1`: the result was inactive.

In general, AC50 refers to the concentration at which the activity in the assay is half-maximal.
